In experiment [1] the target is Retinoic acid receptor RXR-alpha (Homo sapiens) (UniProt P19793). Briefly: OT_NURR1_NURR1RXRa_1440: Odyssey Thera (OT) 24-hour HEK293T Protein Complementation Assay for Nurr1/retinoid X receptor (RXR) (AID 2283386; active = hit-call score of the fitted dose curve at least 0.9, where 1 is the maximum). Put shortly:
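Steps: fragment-tagged Nurr1 and RXRα expressed in HEK293T; compounds added; after 24 h, complemented reporter quantified by fluorescence intensity; signal increase over DMSO fitted as the single endpoint.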

The target of experiment [2] is Peroxisome proliferator-activated receptor gamma (Homo sapiens) (UniProt P37231). Briefly: OT_PPARg_PPARgSRC1_0480: Odyssey Thera (OT) 8-hour Protein-Complementation Assay for Peroxisome Proliferator-activated Receptor Gamma / SRC-1 Co-activator (AID 2283387; active = hit-call score of the fitted dose curve at least 0.9, where 1 is the maximum;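 note: nuclear to cytoplasmic split Venus YFP fluorescence ratio reporting PPARg SRC-1 interaction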). Put shortly:
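Protein-fragment complementation in HEK293T: Venus YFP halves (residues 1-158, 159-239, mutated to IFP1/IFP2) fused to PPARg/SRC-1. 8 h exposure; N/C ratio at 488 nm; DMSO negative control.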

Experiment [3] shares this target. Briefly: OT_PPARg_PPARgSRC1_1440: Odyssey Thera (OT) 24-hour Protein-Complementation Assay for Peroxisome Proliferator-activated Receptor Gamma/ SRC-1 Co-activator (AID 2283388; active = hit-call score of the fitted dose curve at least 0.9, where 1 is the maximum;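 note: nuclear to cytoplasmic ratio of reconstituted Venus YFP fluorescence in fixed imaged cells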). Put shortly:
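Readout is the 488 nm N/C fluorescence ratio from fixed, Draq5-stained HEK293T cells after 24 h compound exposure. Cells carried transiently transfected PPARg and SRC-1 fused to Venus fragments, transfected 48 h before treatment.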

Experiment [4] in a line: CEETOX_H295R_11DCORT: CeeTox H295R High-throughput Steroidogenesis Assay for 11-Deoxycortisol (11DCORT) (AID 2283432). The following applies: actives raise or lower the signal. Put shortly:
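Adrenal carcinoma line H295R, run per OECD 456 with minor changes, was forskolin-stimulated (10 uM, 48 h) before a 48 h chemical exposure at 0.1% DMSO. Secreted 11-deoxycortisol was quantified by HPLC-MS/MS.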

Experiment [5] is described as follows: CEETOX_H295R_CORTIC: CeeTox H295R High-throughput Steroidogenesis Assay for Corticosterone (CORTIC) (AID 2283437). The following applies: actives raise or lower the signal. Put shortly:
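Medium corticosterone was quantified by tandem mass spectrometry following 48 hours of chemical exposure (0.1% DMSO) in human H295R cells previously stimulated 48 hours with 10 uM forskolin. Viability checked by MTT; chemicals diluted and retested when viability fell below 70%.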

A short description of experiment [6]: CEETOX_H295R_CORTISOL: CeeTox H295R High-throughput Steroidogenesis Assay for Cortisol (AID 2283438). The following applies: actives raise or lower the signal. Put shortly: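 Cortisol synthesis by H295R cells is measured 48 h after chemical dosing, following a 48 h stimulation with 10 uM forskolin. Hormone is extracted and quantified by HPLC-MS/MS, and activity is fitted bidirectionally against the DMSO control.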

Experiment [7] is described as follows: CEETOX_H295R_DOC: CeeTox H295R High-throughput Steroidogenesis Assay for DOC (AID 2283439). The following applies: actives raise or lower the signal. Put shortly: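 Steps: seed H295R, adhere overnight; 10 uM forskolin 48 h; replace with chemical medium (0.1% DMSO) 48 h; collect medium, MTBE extraction, HPLC-MS/MS for DOC. Viability then checked by MTT; cytotoxic chemicals diluted until viability ≥70%.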

A short description of experiment [8]: CEETOX_H295R_ESTRADIOL: CeeTox H295R High-throughput Steroidogenesis Assay for Estradiol (AID 2283440).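 Note: estradiol secreted into medium quantified by LC-MS/MS after dansyl derivatisation.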 The following applies: actives raise or lower the signal. Put shortly:
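Estradiol in spent medium measured by LC-MS/MS after dansyl chloride derivatisation. Forskolin-primed (10 uM, 48 h) human adrenal H295R cells received test chemical 48 h at 0.1% DMSO; concentrations lowered until MTT viability >/=70%.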

The nature of experiment [9]: CEETOX_H295R_PROG: CeeTox H295R High-throughput Steroidogenesis Assay for Progesterone (PROG) (AID 2283442). The following applies: actives raise or lower the signal. Put shortly: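 Progesterone secreted by human H295R cells was measured by LC-MS/MS following 48 h chemical exposure at 0.1% DMSO, preceded by 48 h forskolin (10 uM) stimulation. Same-well MTT viability; cytotoxic concentrations diluted 10- or 100-fold and retested.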

Read-out in experiment [10]: Tumor necrosis factor receptor superfamily member 6 (Homo sapiens) (UniProt P25445)
The experiment can be described thus: LTEA_HepaRG_FAS: Life Technologies and Expression Analysis (LTEA) Assay for Fas cell surface death receptor (FAS) using HepaRG (AID 2283447). The following applies: mRNA level, 48 h; actives raise or lower the signal. Put shortly:
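FAS transcript level was measured by TaqMan qRT-PCR against three housekeeping genes after 48 h chemical exposure. Cells were HepaRG, 0.5% DMSO vehicle, with a top concentration of 100 uM and half-log dilutions over eight points, in duplicate.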

Read-out in experiment [11]: Fatty acid synthase (Homo sapiens) (UniProt P49327)
The experiment can be described thus: LTEA_HepaRG_FASN: Life Technologies and Expression Analysis (LTEA) Assay for Fatty Acid Synthase (FASN) using HepaRG (AID 2283448).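 For AC50: differentiated human HepaRG liver cells in serum-free induction medium.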 The following applies: mRNA level, 48 h; actives raise or lower the signal. Put shortly: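 Cells were plated, cultured 48 h, switched to serum-free induction medium, then dosed in duplicate (max 100 uM, half-log dilutions, 0.5% DMSO) for 48 h. RNA was then isolated and FASN quantified by qRT-PCR.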

Read-out in experiment [12]: Cyclin D2 (CCND2), CCND2 (gene 894)
Briefly: LTEA_HepaRG_CCND2: Life Technologies and Expression Analysis (LTEA) Assay for Cyclin D2 (CCND2) using HepaRG (AID 2283449). The following applies: mRNA level, 48 h; actives raise or lower the signal. Put shortly:
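CCND2 transcript levels, quantified by qRT-PCR and normalised to three housekeeping genes, were fitted bidirectionally against 0.5% DMSO. HepaRG cultures were dosed 48 h in duplicate with an 8-point half-log series up to 100 uM.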

Read-out in experiment [13]: Cyclin D1 (CCND1), CCND1 (gene 595)
Briefly: LTEA_HepaRG_CCND1: Life Technologies and Expression Analysis (LTEA) Assay for Cyclin D1 (CCND1) using HepaRG (AID 2283451).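 For AC50: differentiated human HepaRG liver cells in serum-free induction medium; TaqMan qRT-PCR transcript level normalised to ACTB GAPDH and POLR2A housekeeping genes.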 The following applies: mRNA level, 48 h; actives raise or lower the signal. Put shortly:
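Expression of CCND1 was quantified by qRT-PCR on Fluidigm arrays using ACTB, GAPDH and POLR2A as reference genes. HepaRG cultures, plated 48 h beforehand, were dosed for 48 h at up to 100 uM (half-log, 8 points) in 0.5% DMSO.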

Read-out in experiment [14]: flavin-containing dimethylaniline monooxygenases 3 (FMO3), FMO3 (gene 2328)
Briefly: LTEA_HepaRG_FMO3: Life Technologies and Expression Analysis (LTEA) Assay for flavin-containing dimethylaniline monooxygenases 3 (FMO3) using HepaRG (AID 2283453).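 For AC50: differentiated human HepaRG liver cells in serum-free induction medium; FMO3 transcript by TaqMan qRT-PCR normalized to ACTB GAPDH and POLR2A.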 The following applies: mRNA level, 48 h; actives raise or lower the signal. Put shortly: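 FMO3 transcript quantified by TaqMan qRT-PCR against three housekeeping genes after 48 h chemical exposure of HepaRG cells. Eight-point half-log series, top 100 uM, 0.5% DMSO vehicle; phenobarbital 1mM induction control; up- or down-regulation fitted.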

Read-out in experiment [15]: Cytochrome P450 (CYP1A1), CYP1A1 (gene 1543)
Briefly: LTEA_HepaRG_CYP1A1: Life Technologies and Expression Analysis (LTEA) Assay for Cytochrome P450 (CYP1A1) using HepaRG (AID 2283454). The following applies: mRNA level, 48 h; actives raise or lower the signal. Put shortly: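 CYP1A1 transcript levels measured by Fluidigm qRT-PCR against three housekeeping genes, 48 h after chemical dosing of human HepaRG cells (highest concentration 100 uM, half-log steps, 0.5% DMSO vehicle). Gain or loss of signal fitted relative to DMSO.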

Experiment [16] in a line: CEETOX_H295R_OHPREG: CeeTox H295R High-throughput Steroidogenesis Assay for OH-Pregnenolone (OHPREG) (AID 2283434). The following applies: actives raise or lower the signal. Put shortly: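 Secreted 17alpha-hydroxypregnenolone measured by HPLC-MS/MS after liquid-liquid extraction. Human adrenal H295R cells received 48 h forskolin (10 uM) stimulation before 48 h chemical exposure at 0.1% final DMSO; MTT viability in same wells; bidirectional fit against DMSO.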

Read-out in experiment [17]: Cyclin Dependent Kinase Inhibitor 1A (CDKN1A), CDKN1A (gene 1026)
Briefly: LTEA_HepaRG_CDKN1A: Life Technologies and Expression Analysis (LTEA) Assay for Cyclin Dependent Kinase Inhibitor 1A (CDKN1A) using HepaRG (AID 2283450). The following applies: mRNA level, 48 h; actives raise or lower the signal. Put shortly: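 Expression quantified by Fluidigm qRT-PCR with ACTB, GAPDH and POLR2A normalization, fitted bidirectionally against 0.5% DMSO. Cells: HepaRG, plated 48 h then treated 48 h in serum-free induction medium, top concentration 100 uM with half-log dilutions.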

Read-out in experiment [18]: catalase (CAT), CAT (gene 847)
The experiment can be described thus: LTEA_HepaRG_CAT: Life Technologies and Expression Analysis (LTEA) Assay for catalase (CAT) using HepaRG (AID 2283452). The following applies: mRNA level, 48 h; actives raise or lower the signal. Put shortly: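 Expression of CAT was quantified by TaqMan qRT-PCR with ACTB/GAPDH/POLR2A normalization after 48 h chemical exposure of HepaRG. Eight-point half-log series, top 100 uM, in 0.5% DMSO; gain or loss fitted against vehicle.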

Experiment [19] is described as follows: CEETOX_H295R_ESTRONE: CeeTox H295R High-throughput Steroidogenesis Assay for Estrone (AID 2283441). The following applies: actives raise or lower the signal. Put shortly:
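Estrone secreted into medium quantified by LC-MS/MS after dansyl chloride derivatization, following 48 h chemical exposure (0.1% DMSO final) of forskolin-prestimulated (10 uM, 48 h) H295R cells; gain or loss fitted against DMSO; MTT viability in same wells.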

Where “and” joins values, the source holds several entries; their conditions need not be identical. Identical values can stand only once. Results filed as inconclusive are left out. The source holds several records for some structures; these can differ, active in one and inactive in another. Calls of active or inactive are those of the source. Rule for the calls, unless noted: active = hit-call score of the fitted dose curve at least 0.9, where 1 is the maximum; inactive = score below 0.9.

For seven molecules, outcome and AC50 results are on record in PubChem BioAssay (EPA / NIEHS).

Usually AC50 stands for the concentration at which the activity in the assay is half-maximal.

Fatty acid synthase (Homo sapiens), sequence (P49327 whole entry, looked up): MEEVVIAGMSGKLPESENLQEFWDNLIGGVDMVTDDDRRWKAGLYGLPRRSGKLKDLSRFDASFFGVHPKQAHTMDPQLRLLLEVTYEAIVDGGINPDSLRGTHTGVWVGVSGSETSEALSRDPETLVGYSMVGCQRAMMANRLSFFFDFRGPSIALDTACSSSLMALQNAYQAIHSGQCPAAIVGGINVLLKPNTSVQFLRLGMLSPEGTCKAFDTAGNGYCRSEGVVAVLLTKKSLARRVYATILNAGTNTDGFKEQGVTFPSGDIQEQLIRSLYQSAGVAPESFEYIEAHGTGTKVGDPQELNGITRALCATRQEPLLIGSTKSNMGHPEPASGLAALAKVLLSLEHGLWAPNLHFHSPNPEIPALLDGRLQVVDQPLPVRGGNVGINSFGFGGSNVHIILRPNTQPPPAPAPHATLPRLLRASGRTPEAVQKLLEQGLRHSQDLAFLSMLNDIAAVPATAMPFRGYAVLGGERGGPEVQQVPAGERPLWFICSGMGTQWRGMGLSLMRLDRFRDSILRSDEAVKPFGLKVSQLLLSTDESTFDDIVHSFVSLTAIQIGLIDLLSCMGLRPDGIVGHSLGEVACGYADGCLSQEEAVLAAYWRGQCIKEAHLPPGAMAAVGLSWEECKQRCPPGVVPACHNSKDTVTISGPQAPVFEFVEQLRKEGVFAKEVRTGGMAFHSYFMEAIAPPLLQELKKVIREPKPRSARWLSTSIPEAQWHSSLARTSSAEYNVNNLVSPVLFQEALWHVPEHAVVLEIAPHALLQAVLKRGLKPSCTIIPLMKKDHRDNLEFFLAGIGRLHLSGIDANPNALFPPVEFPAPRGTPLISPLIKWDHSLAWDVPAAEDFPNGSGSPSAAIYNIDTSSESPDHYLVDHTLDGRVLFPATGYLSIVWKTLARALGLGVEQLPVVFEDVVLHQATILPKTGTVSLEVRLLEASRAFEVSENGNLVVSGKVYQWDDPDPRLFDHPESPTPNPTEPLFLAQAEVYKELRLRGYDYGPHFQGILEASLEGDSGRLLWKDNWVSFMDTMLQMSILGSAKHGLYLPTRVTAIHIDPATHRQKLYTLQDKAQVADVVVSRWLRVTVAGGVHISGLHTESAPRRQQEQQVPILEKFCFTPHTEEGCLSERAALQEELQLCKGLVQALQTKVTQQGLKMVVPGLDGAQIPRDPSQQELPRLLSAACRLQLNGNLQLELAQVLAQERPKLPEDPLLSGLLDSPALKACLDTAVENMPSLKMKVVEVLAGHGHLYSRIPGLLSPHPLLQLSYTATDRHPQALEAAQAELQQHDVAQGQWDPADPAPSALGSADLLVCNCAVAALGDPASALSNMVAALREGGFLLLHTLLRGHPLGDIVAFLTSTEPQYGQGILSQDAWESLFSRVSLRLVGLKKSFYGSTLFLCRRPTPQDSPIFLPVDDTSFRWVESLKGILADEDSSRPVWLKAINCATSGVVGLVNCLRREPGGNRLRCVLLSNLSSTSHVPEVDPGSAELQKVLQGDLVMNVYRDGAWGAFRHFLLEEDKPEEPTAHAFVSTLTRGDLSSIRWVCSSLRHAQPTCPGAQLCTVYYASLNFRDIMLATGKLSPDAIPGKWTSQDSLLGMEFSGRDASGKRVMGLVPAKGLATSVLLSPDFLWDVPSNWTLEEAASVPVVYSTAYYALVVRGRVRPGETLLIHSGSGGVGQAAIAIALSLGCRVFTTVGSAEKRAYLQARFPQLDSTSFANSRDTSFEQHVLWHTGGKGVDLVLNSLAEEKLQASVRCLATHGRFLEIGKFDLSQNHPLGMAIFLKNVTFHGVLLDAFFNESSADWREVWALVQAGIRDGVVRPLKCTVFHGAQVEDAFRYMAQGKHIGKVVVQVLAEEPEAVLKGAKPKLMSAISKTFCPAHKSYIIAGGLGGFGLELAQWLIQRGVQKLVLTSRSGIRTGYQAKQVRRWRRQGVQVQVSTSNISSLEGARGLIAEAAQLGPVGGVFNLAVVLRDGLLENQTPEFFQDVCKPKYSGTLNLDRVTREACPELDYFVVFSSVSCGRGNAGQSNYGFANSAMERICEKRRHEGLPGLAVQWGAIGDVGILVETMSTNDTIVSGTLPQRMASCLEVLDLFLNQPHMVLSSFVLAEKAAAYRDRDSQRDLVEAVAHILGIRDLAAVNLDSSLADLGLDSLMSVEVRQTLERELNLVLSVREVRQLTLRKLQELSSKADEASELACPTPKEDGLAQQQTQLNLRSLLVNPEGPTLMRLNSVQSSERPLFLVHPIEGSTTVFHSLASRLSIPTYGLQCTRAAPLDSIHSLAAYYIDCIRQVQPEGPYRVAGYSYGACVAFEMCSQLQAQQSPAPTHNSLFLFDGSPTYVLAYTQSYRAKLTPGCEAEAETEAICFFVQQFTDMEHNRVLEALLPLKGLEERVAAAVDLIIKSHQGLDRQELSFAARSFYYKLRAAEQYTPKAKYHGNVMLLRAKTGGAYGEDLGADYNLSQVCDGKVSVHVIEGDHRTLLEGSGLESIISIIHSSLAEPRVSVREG
Peroxisome proliferator-activated receptor gamma (Homo sapiens), sequence (P37231 whole entry, looked up, the tested form may be a part): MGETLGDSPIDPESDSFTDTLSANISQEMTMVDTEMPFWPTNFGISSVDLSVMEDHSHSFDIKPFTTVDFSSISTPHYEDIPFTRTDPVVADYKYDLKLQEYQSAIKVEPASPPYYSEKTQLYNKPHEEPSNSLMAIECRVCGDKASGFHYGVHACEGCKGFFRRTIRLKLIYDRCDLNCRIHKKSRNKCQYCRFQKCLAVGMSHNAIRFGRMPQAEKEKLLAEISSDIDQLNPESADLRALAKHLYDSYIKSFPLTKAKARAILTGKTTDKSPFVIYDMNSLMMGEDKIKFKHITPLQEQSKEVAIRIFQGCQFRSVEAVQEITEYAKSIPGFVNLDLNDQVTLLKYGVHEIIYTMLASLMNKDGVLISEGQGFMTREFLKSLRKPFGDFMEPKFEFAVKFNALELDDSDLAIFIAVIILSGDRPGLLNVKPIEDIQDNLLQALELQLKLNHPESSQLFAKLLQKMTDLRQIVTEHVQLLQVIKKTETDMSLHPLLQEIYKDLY
Retinoic acid receptor RXR-alpha (Homo sapiens), sequence (P19793 whole entry, looked up, the tested form may be a part): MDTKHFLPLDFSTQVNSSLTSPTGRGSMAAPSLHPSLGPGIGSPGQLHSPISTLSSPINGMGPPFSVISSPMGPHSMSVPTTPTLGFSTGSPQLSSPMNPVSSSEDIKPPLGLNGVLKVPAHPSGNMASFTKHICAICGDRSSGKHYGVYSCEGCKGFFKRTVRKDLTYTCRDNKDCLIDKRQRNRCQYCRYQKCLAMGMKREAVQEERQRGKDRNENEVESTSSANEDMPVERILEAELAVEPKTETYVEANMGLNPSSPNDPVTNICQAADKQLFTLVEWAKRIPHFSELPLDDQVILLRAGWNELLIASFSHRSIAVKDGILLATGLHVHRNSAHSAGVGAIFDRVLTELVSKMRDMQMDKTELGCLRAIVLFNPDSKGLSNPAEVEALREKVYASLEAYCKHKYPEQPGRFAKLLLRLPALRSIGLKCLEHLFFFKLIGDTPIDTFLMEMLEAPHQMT

Take `OC1CCC(C2CCCCC2)CC1` (centres undefined): the outcome in [1], in [2], in experiment [3], in experiment [4], in experiment [6] and in [7] was inactive. The outcome in [8], in [9], in experiment [10], in experiment [11], in experiment [12] and in experiment [13] was inactive. In addition, the call in [14] and in [15] was inactive. For the same molecule, in [5], the AC50 was 23.2 µM (active).
As to `c1ccc2cc3c(ccc4ccccc43)cc2c1`, the AC50 is 79.7 µM (active) in experiment [1]; 4.82 µM (active) in [11]; 9.56 µM (active) in experiment [13]; 13.6 µM (active) in [14]; 1.66 µM (active) in experiment [15]. For the same molecule, the molecule was classed as inactive in experiment [1], in experiment [2], in experiment [3], in experiment [16], in [9] and in experiment [10]. Besides, the molecule was classed as inactive in experiment [12] and in [17].
Consider `C#C[C@]1(O)CC[C@H]2[C@@H]3CCC4=CC(=O)CC[C@@H]4[C@H]3CC[C@@]21C`, for which the outcome in [1], in [2], in experiment [3], in experiment [5], in experiment [10] and in experiment [12] was inactive. For the same molecule, the call in experiment [17], in experiment [13], in [14] and in [15] was inactive. Moreover, the AC50 in experiment [11] was 50 µM (active).
As to `CCCCC(CC)COC(=O)CCCCC(=O)OCc1ccccc1` (centres undefined), the call in [1], in [2], in [3], in [10], in experiment [11] and in experiment [12] was inactive. For the same molecule, the molecule was called inactive in [13], in [18] and in [14]. In addition, the AC50 in [15] is 50 µM (active).
For the molecule `CCc1nn(C2CCCCC2)c2cc(C3(C#N)CCC(C(=O)O)CC3)ccc12` (centres undefined), the AC50 in experiment [1] was 79.7 µM (active) and 73.6 µM (active); in [10], 31.1 µM (active); in experiment [11], 85.1 µM (active); in [13], 19.5 µM (active); in experiment [14] it was 83.7 µM (active); in experiment [15], 14.4 µM (active). Also, the outcome in experiment [2], in experiment [3], in experiment [4], in experiment [16], in experiment [5] and in experiment [6] was inactive. Moreover, the outcome in experiment [7], in [8], in experiment [19], in experiment [9] and in experiment [12] was inactive.
`CC(C)(C)CC(C)(C)c1ccc(O)c(-n2nc3ccccc3n2)c1`: the AC50 in experiment [1] is 30 µM (active) and 84.7 µM (active); in [11] it was 50 µM (active); in experiment [14], 77.6 µM (active); in experiment [15], 41 µM (active). For the same molecule, the call in experiment [2], in experiment [3], in [10], in [12] and in [13] was inactive.
Take `CC(C)(C)c1cc(C(C)(C)C)c(O)c(C(C)(C)C)c1`: the half-maximal activity concentration (AC50) is 85 µM (active) in [1] and 50 µM (active) in experiment [11]. Moreover, the call in experiment [2], in [3], in [10], in [12], in experiment [13] and in experiment [14] was inactive. Further, the result in experiment [15] was inactive.
